Where “and” joins values, the source holds several entries; their conditions need not be identical. Identical values can stand only once. In all, about 5,500 compounds went through this assay and about 2,000 (36%) were called active. About 18% were inconclusive and are not listed. This is one part of the list. Unmarked numbers belong to inactive results. Cut-off read from the data, not from the text of the source: active = normalized growth mostly below about 0.91 (no sharp cut-off); inconclusive = no clear call, values can overlap the other calls; inactive = mostly above about 0.92.
Assay: chemical genetic growth profiling, strain panel (AID 1159580);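 note: tested at 20 µM; growth read once vehicle control cultures reached saturation at 30 °C; 1 = growth at the plate median or of vehicle wells; lower values mean less growth of the strain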
Settings: growth OD
[1] = S. cerevisiae deletion strains, locus YJR075W, strain HOC1, hits give low values
[2] = S. cerevisiae deletion strains, locus YNL153C, strain GIM3, hits give low values

C[C@]12CC[C@@H]3c4ccc(O)cc4CC[C@H]3[C@@H]1CC[C@@H]2O
normalized growth (S. cerevisiae deletion strains, locus YAL013W, strain DEP1, hits give low values): 1
normalized growth (S. cerevisiae deletion strains, locus YAL040C, strain CLN3, hits give low values): 1.01
normalized growth (S. cerevisiae deletion strains, locus YCL061C, strain MRC1 (second series), hits give low values): 1.01
normalized growth (S. cerevisiae deletion strains, locus YDR150W, strain NUM1, hits give low values): 1.01
normalized growth (S. cerevisiae deletion strains, locus YDR363W, strain ESC2, hits give low values): 1.01
normalized growth (S. cerevisiae deletion strains, locus YER002W, strain NOP16, hits give low values): 1.02
normalized growth (S. cerevisiae deletion strains, locus YGR078C, strain PAC10, hits give low values): 0.999
normalized growth [1]: 1.01
normalized growth [2]: 0.948
normalized growth (S. cerevisiae deletion strains, locus YNL175C, strain NOP13, hits give low values): 1.01
normalized growth (S. cerevisiae deletion strains, locus YNL197C, strain WHI3, hits give low values): 1.03
normalized growth (S. cerevisiae deletion strains, locus YNL224C, strain SQS1, hits give low values): 1.03
normalized growth (S. cerevisiae deletion strains, locus YOR083W, strain WHI5 (second series), hits give low values): 0.899

CC12CCC3c4ccc(OC(=O)c5ccccc5)cc4CCC3C1CCC2O (stereo not given)
normalized growth (S. cerevisiae deletion strains, locus YBR021W, strain FUR4, hits give low values): 1.06
normalized growth (S. cerevisiae deletion strains, locus YBR229C, strain ROT2, hits give low values): 1
normalized growth (S. cerevisiae deletion strains, locus YCL029C, strain bik1, hits give low values): 1
normalized growth (S. cerevisiae deletion strains, locus YDL035C, strain GPR1, hits give low values): 1
normalized growth (S. cerevisiae deletion strains, locus YDL074C, strain BRE1, hits give low values): 0.981
normalized growth (S. cerevisiae deletion strains, locus YDL101C, strain DUN1, hits give low values): 0.992
normalized growth (S. cerevisiae deletion strains, locus YDL134C, strain PPH21, hits give low values): 1
normalized growth (S. cerevisiae deletion strains, locus YDL185W, strain tfp1, hits give low values): 0.999
normalized growth (S. cerevisiae deletion strains, locus YDL192W, strain arf1, hits give low values): 0.995
normalized growth (S. cerevisiae deletion strains, locus YDR101C, strain arx1, hits give low values): 0.99
normalized growth (S. cerevisiae deletion strains, locus YDR162C, strain NBP2, hits give low values): 1.02
normalized growth (S. cerevisiae deletion strains, locus YDR318W, strain mcm21, hits give low values): 0.99
normalized growth (S. cerevisiae deletion strains, locus YDR388W, hits give low values): 0.993
normalized growth (S. cerevisiae deletion strains, locus YDR502C, strain sam2, hits give low values): 1
normalized growth (S. cerevisiae deletion strains, locus YEL061C, strain CIN8, hits give low values): 1.01
normalized growth (S. cerevisiae deletion strains, locus YER110C, hits give low values): 1
normalized growth (S. cerevisiae deletion strains, locus YER155C, strain BEM2, hits give low values): 1.01
normalized growth (S. cerevisiae deletion strains, locus YER167W, strain BCK2, hits give low values): 1
normalized growth (S. cerevisiae deletion strains, locus YGL078C, strain dbp3, hits give low values): 1
normalized growth (S. cerevisiae deletion strains, locus YGL086W, strain mad1, hits give low values): 1
normalized growth (S. cerevisiae deletion strains, locus YGL248W, strain PDE1, hits give low values): 0.992
normalized growth (S. cerevisiae deletion strains, locus YGR135W, strain pre9, hits give low values): 0.997
normalized growth (S. cerevisiae deletion strains, locus YGR229C, strain SMI1, hits give low values): 1.02
normalized growth (S. cerevisiae deletion strains, locus YGR252W, strain gcn5, hits give low values): 1
normalized growth (S. cerevisiae deletion strains, locus YHR030C, strain SLT2, hits give low values): 1.01 and 1.03
normalized growth (S. cerevisiae deletion strains, locus YHR079C, strain IRE1 (second series), hits give low values): 1
normalized growth (S. cerevisiae deletion strains, locus YHR079C, strain IRE1, hits give low values): 1.05
normalized growth (S. cerevisiae deletion strains, locus YHR094C, strain hxt1, hits give low values): 0.995
normalized growth (S. cerevisiae deletion strains, locus YHR129C, strain ARP1, hits give low values): 1
normalized growth (S. cerevisiae deletion strains, locus YHR200W, strain rpn10, hits give low values): 1
normalized growth (S. cerevisiae deletion strains, locus YIL066C, strain RNR3, hits give low values): 1
normalized growth (S. cerevisiae deletion strains, locus YIL073C, strain SPO22, hits give low values): 1.03
normalized growth (S. cerevisiae deletion strains, locus YIL125W, strain kgd1, hits give low values): 0.994
normalized growth (S. cerevisiae deletion strains, locus YIR030C, strain dcg1, hits give low values): 0.997
normalized growth (S. cerevisiae deletion strains, locus YJL095W, strain BCK1, hits give low values): 0.958 and 1.01
normalized growth (S. cerevisiae deletion strains, locus YJL134W, strain LCB3, hits give low values): 1.01
normalized growth (S. cerevisiae deletion strains, locus YJL168C, strain set2, hits give low values): 0.989
normalized growth (S. cerevisiae deletion strains, locus YJL187C, strain SWE1 (second series), hits give low values): 1
normalized growth (S. cerevisiae deletion strains, locus YJR043C, strain POL32, hits give low values): 1.01
normalized growth (S. cerevisiae deletion strains, locus YJR066W, strain TOR1, hits give low values): 0.963
normalized growth [1]: 1.01
normalized growth (S. cerevisiae deletion strains, locus YKL009W, strain mrt4, hits give low values): 1
normalized growth (S. cerevisiae deletion strains, locus YKL068W, hits give low values): 1.01
normalized growth (S. cerevisiae deletion strains, locus YKL085W, strain MDH1 (second series), hits give low values): 1
normalized growth (S. cerevisiae deletion strains, locus YKL085W, strain MDH1, hits give low values): 1
normalized growth (S. cerevisiae deletion strains, locus YKL190W, strain CNB1, hits give low values): 1.01
normalized growth (S. cerevisiae deletion strains, locus YKR001C, strain vps1, hits give low values): 0.945
normalized growth (S. cerevisiae deletion strains, locus YLR039C, strain RIC1, hits give low values): 0.755
normalized growth (S. cerevisiae deletion strains, locus YLR058C, strain SHM2, hits give low values): 1.01
normalized growth (S. cerevisiae deletion strains, locus YLR102C, strain apc9, hits give low values): 0.991
normalized growth (S. cerevisiae deletion strains, locus YLR113W, strain HOG1, hits give low values): 1.02
normalized growth (S. cerevisiae deletion strains, locus YLR262C, strain YPT6, hits give low values): 0.606 (active)
normalized growth (S. cerevisiae deletion strains, locus YLR268W, strain sec22, hits give low values): 1
normalized growth (S. cerevisiae deletion strains, locus YLR330W, strain CHS5, hits give low values): 1.02
normalized growth (S. cerevisiae deletion strains, locus YLR342W, strain FKS1 (second series), hits give low values): 0.999
normalized growth (S. cerevisiae deletion strains, locus YLR371W, strain rom2, hits give low values): 0.995
normalized growth (S. cerevisiae deletion strains, locus YLR418C, strain cdc73, hits give low values): 0.949
normalized growth (S. cerevisiae deletion strains, locus YML016C, strain PPZ1, hits give low values): 1.01
normalized growth (S. cerevisiae deletion strains, locus YML032C, strain rad52, hits give low values): 0.992
normalized growth (S. cerevisiae deletion strains, locus YML124C, strain tub3, hits give low values): 0.999
normalized growth (S. cerevisiae deletion strains, locus YMR078C, strain ctf18, hits give low values): 0.988
normalized growth (S. cerevisiae deletion strains, locus YMR223W, strain ubp8, hits give low values): 1
normalized growth (S. cerevisiae deletion strains, locus YMR263W, strain SAP30, hits give low values): 1.01
normalized growth (S. cerevisiae deletion strains, locus YMR307W, strain GAS1, hits give low values): 1.22
normalized growth (S. cerevisiae deletion strains, locus YNL067W, strain RPL9B, hits give low values): 1.01
normalized growth (S. cerevisiae deletion strains, locus YNL128W, strain TEP1, hits give low values): 1.04
normalized growth [2]: 0.997
normalized growth (S. cerevisiae deletion strains, locus YNL183C, strain NPR1, hits give low values): 0.934
normalized growth (S. cerevisiae deletion strains, locus YNL233W, strain BNI4, hits give low values): 0.97
normalized growth (S. cerevisiae deletion strains, locus YNL250W, strain rad50, hits give low values): 1
normalized growth (S. cerevisiae deletion strains, locus YNL271C, strain bni1, hits give low values): 0.992
normalized growth (S. cerevisiae deletion strains, locus YNL298W, strain CLA4, hits give low values): 0.993
normalized growth (S. cerevisiae deletion strains, locus YNL307C, strain MCK1, hits give low values): 0.926
normalized growth (S. cerevisiae deletion strains, locus YNR052C, strain pop2, hits give low values): 1
normalized growth (S. cerevisiae deletion strains, locus YOL006C, strain TOP1, hits give low values): 0.921
normalized growth (S. cerevisiae deletion strains, locus YOL012C, strain htz1): 0.873
normalized growth (S. cerevisiae deletion strains, locus YOL147C, strain pex11, hits give low values): 1
normalized growth (S. cerevisiae deletion strains, locus YOR061W, strain CKA2, hits give low values): 1
normalized growth (S. cerevisiae deletion strains, locus YOR069W, strain VPS5, hits give low values): 1.01
normalized growth (S. cerevisiae deletion strains, locus YOR136W, strain idh2, hits give low values): 1
normalized growth (S. cerevisiae deletion strains, locus YOR144C, strain elg1, hits give low values): 1
normalized growth (S. cerevisiae deletion strains, locus YOR184W, strain ser1, hits give low values): 0.974
normalized growth (S. cerevisiae deletion strains, locus YOR231W, strain MKK1, hits give low values): 1.03
normalized growth (S. cerevisiae deletion strains, locus YOR316C, strain cot1, hits give low values): 0.992
normalized growth (S. cerevisiae deletion strains, locus YPL055C, strain LGE1, hits give low values): 1
normalized growth (S. cerevisiae deletion strains, locus YPL256C, strain CLN2, hits give low values): 1.06
normalized growth (S. cerevisiae deletion strains, locus YPR119W, strain clb2, hits give low values): 0.994
normalized growth (S. cerevisiae deletion strains, locus YPR141C, strain kar3, hits give low values): 1
normalized growth (S. cerevisiae deletion strains, locus YPR163C, strain tif3, hits give low values): 1.01
normalized growth (S. cerevisiae deletion strains, locus YPR167C, strain met16, hits give low values): 1
normalized growth (S. cerevisiae deletion strains, strain wtn01, hits give low values): 0.996
normalized growth (S. cerevisiae strains, strain wild type, hits give low values): 1

Reference: PubChem BioAssay AID1159580 (chemical genetic matrix, 2015)
